From PubChem BioAssay

These compounds were tested on Fibrinogen (Alexa647-labelled) (assay: fibrinogen binders on compound microarrays, profiling panel, artefact control for SMM control-protein annotation, biochemical, small-molecule microarray, 635/667 nm fluorescence (AID 1131;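 further: z-score merges 667 nm fluorescence with per-spot signal-to-noise over triplicate slides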)). Settings: fibrinogen-A647 binding fluorescence, higher = more signal.
Compound `CCCC[C@@H](O)C1=C(C)Cn2c(=O)n(-c3ccccc3)c(=O)n2[C@H]1CO` has a composite z-score of -0.926. Work on `CCOC(=O)C[C@H]1[C@H](OC(=O)c2cc3ccccc3oc2=O)[C@@H](NC(=O)Cc2ccc(OC)cc2)c2cc(OCCCO)ccc2N1C(=O)Cc1ccc(OC)cc1` yielded a composite z-score of 1.03. Work on `COC(=O)C1=CC(CCCO)=CC(c2ccc(CN3CCCC3)cc2)N(C)C=C1C(=O)OC` (stereo not drawn) yielded a composite z-score of 1.01. `CCOC(=O)C[C@H]1[C@H](OC(=O)c2ccc(-c3ccccc3)cc2)[C@@H](NC(=O)c2ccc(-c3ccccc3)cc2)c2cc(OCCCO)ccc2N1C(=O)c1ccccc1` showed a composite z-score of 0.856. Compound `COc1ccc(C(=O)Nc2cccc(CN3C(=O)[C@]4(O[C@H](CC(=O)N(CCO)Cc5ccccc5)[C@@H]([Si](C)(C)c5ccc(OC)cc5)[C@@H]4C)c4ccccc43)c2)cc1` has a composite z-score of 0.334. In the case of `O=C(N1CCOCC1)[C@]1(CCS(=O)(=O)c2ccccc2)N=C(c2ccc(OCCCO)cc2)O[C@@H]1c1ccccc1`, the composite z-score is reported as 0.996. `CC(C)c1ccc(NN2C(C(O)c3ccccc3)C=CC3C(=O)N(c4ccccc4)C(=O)C32)cc1` (stereo not drawn) was tested, and the composite z-score was 1.02. Compound `COc1ccc([Si](C)(C)[C@H]2[C@H](CC(=O)N3CCC[C@H]3CO)O[C@@]3(C(=O)N(C)c4c(Br)cc(C)cc43)[C@@H]2C)cc1` has a composite z-score of 0.74. With `COCCCNC(=O)[C@]1(Cc2ccccc2N=[N+]=[N-])N=C(c2ccc(OCCCO)cc2)O[C@@H]1c1ccccc1` the composite z-score was 0.977. In the case of `[N-]=[N+]=NCc1ccccc1[C@H]1OC(c2ccc(OCCCO)cc2)=N[C@@]1(Cc1ccccc1N=[N+]=[N-])C(N)=O`, the composite z-score is reported as 1.01. `C=CC[C@]1(C(=O)NCC(O)CO)N=C(c2ccc(OCCCO)cc2)O[C@H]1c1ccccc1CN=[N+]=[N-]` (stereo partly drawn) showed a composite z-score of -0.204. `C[C@]1(C(=O)NC2CC2)c2ccccc2C(=O)N(Cc2cc(F)cc(C(F)(F)F)c2)[C@H]1c1ccc(CO)cc1` gave a composite z-score of -0.331. `CC(C)N1CC=CC23O[C@@H]4/C=C\CCCOC(=O)C4[C@H]2C(=O)N(C(C)CO)[C@@H]3C1=O` (stereo partly drawn) showed a composite z-score of -1.91. In the case of `CCOC(=O)C[C@H]1[C@H](OC(=O)c2ccccc2-c2ccccc2)[C@@H](NC(=O)CC(C)C)c2cc(OCCCO)ccc2N1C(=O)c1ccccc1`, the composite z-score is reported as 0.24. `CN(C)CCCCNC(=O)[C@H]1C[C@H]2C(=O)N[C@@H](CCCCN(C)C)C(=O)N2[C@H]1c1ccc(O)cc1` was tested, and the composite z-score was -0.803. Work on `CC(CO)N1C(=O)[C@@H]2[C@H]3C(=O)OCC=C[C@H]3OC23C=CCN(c2ccc4ccccc4c2)C(=O)[C@@H]13` (stereo partly drawn) yielded a composite z-score of -1.83. `CC(C)N1C(=O)[C@@]2(Cc3ccccc31)c1ccccc1C(=O)N(Cc1ccccc1)[C@H]2c1ccc(CO)cc1` showed a composite z-score of -0.375. `CCOC(=O)C1=CC[C@@H](c2ccccc2)N(S(=O)(=O)c2ccc(C)cc2)[C@@H]1C#N` gave a composite z-score of 0.317. `COc1ccc([Si](C)(C)[C@@H]2[C@@H](CC(=O)N(CCO)Cc3ccccc3)O[C@]3(C(=O)N(Cc4cccc(I)c4)c4ccccc43)[C@H]2C)cc1` was tested, and the composite z-score was 0.604. In the case of `CO[C@H]1O[C@H](CO)[C@@H](OC(=O)CCc2ccccc2)[C@@H]2OC(=O)[C@@H](Cc3ccc4ccccc4c3)C/C=C/C[C@H](Cc3ccc4ccccc4c3)C(=O)O[C@@H]12`, the composite z-score is reported as -0.142. With `O=C1O[C@H](c2ccccc2)[C@H](c2ccccc2)N2[C@H]1[C@@H](C(=O)O)[C@]1(C(=O)Nc3ccccc31)[C@H]2c1ccc(OCCO)cc1` the composite z-score was 0.438. Compound `O=C1c2ccccc2[C@@]2(Cc3ccccc3N(CC(F)(F)F)C2=O)[C@H](c2ccc(CO)cc2)N1Cc1ccccc1` has a composite z-score of -0.243. In the case of `COCCCNC(=O)[C@@]1(Cc2ccccc2I)c2ccccc2C(=O)N(C2CCCCC2)[C@H]1c1ccc(CO)cc1`, the composite z-score is reported as 0.544. For `COCCOC(=O)N1C(=O)[C@@]2(c3cc(C#CC4(O)CCCCCC4)ccc31)[C@H](C(N)=O)[C@H]1C(=O)O[C@H](c3ccccc3)[C@H](c3ccccc3)N1[C@@H]2c1ccc(OCCO)cc1`, the composite z-score was 0.95. With `CCCNC(=O)[C@@]1(Sc2ccc(C)cc2)CC(=O)N(Cc2cc(C(F)(F)F)cc(C(F)(F)F)c2)[C@@H]1c1ccc(CO)cc1` the composite z-score was -0.452. With `C=C(CCCC)/C(=C/C[C@@H](OC(C)=O)c1cccc(OCCO)c1)c1cc(C(=O)OC)ccc1OC` the composite z-score was 0.249. In the case of `Cc1cccc([C@H]2C[C@H]3C(Br)=C[C@@]2(CO)C(=O)[C@]32CO2)c1`, the composite z-score is reported as -1.05. `CCCCN1CC=CC23O[C@@H]4/C=C\CCCOC(=O)C4[C@H]2C(=O)N(CCCCCCO)[C@@H]3C1=O` (stereo partly drawn) showed a composite z-score of -1.21.
